POLI inh = qHTS for Inhibitors of Polymerase Iota. DNA polymerase iota (Homo sapiens), Q9UNA4. Pol iota fluorescent replication assay, 10 min. Potency, µM (highest dose often 115 µM), inactives show at the highest dose activity, negative = inhibition, actives largely listed as inhibitors. 1% of 390,000 active. AID 588590, 2011
Target sequence (Q9UNA4 whole entry, looked up): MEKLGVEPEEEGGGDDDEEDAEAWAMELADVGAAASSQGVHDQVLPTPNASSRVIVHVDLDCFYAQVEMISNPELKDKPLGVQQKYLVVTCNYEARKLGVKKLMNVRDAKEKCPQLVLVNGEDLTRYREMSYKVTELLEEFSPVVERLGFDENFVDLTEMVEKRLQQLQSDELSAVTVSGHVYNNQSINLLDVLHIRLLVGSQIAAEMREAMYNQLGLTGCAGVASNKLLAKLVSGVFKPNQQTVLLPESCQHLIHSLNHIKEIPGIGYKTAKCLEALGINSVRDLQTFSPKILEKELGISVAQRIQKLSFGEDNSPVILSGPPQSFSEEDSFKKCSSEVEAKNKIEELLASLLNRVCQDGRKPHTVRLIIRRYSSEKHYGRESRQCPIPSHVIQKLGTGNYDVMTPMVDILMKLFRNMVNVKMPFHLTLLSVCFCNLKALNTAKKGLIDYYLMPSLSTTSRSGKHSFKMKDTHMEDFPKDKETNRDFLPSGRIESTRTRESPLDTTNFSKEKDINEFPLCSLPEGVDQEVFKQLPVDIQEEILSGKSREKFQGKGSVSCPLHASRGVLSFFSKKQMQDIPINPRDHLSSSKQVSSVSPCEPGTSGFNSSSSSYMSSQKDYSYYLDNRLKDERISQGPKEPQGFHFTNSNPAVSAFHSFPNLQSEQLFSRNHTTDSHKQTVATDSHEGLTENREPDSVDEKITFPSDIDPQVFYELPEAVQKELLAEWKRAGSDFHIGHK
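Fluorescent replication assay read twice, at 0 min and 10 min after adding 50 nM (final) substrate. Enzyme (10 nM) and compounds were first incubated 15 min at room temperature; enzyme-free buffer wells were negative controls.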
GLS inh = qHTS for Inhibitors of Glutaminase (GLS) | Potency, µM (series often up to 45.5 µM), for inactives: top-dose activity change, negative = inhibition, hits mostly inhibitors | AID 624170, 2012 | 0.21% of 410,000 active | GLS enzymatic activity, qHTS titration; also: % is scaled to controls: 0 for no effect and ±100 for the full control effect
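hKGA; 45 mM KH2PO4 pH 8.2 + 0.02% Tween-20; cpd via pin tool; 1 mM Gln soln; GluOx/HRP/Amplex Red; RT 30 min; fluor. t0 & final.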
Pol eta inh-1 = qHTS for Inhibitors of Polymerase Eta; DNA polymerase eta (Homo sapiens), Q9Y253; recombinant Pol eta, fluorescent DNA replication assay; Potency, µM (series often up to 114 µM), without a hit: at the highest dose activity change, negative = inhibition, most hits filed as inhibitors; 1.2% of 390,000 active; AID 588591, 2011; also: % is scaled to controls: 0 for no effect and ±100 for the full control effect
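Pol eta at 10 nM preincubated with compounds 15 min at room temperature; reaction started with fluorescent substrate (50 nM final) and read kinetically at 0 and 10 min.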
POLB inh = qHTS Assay for Inhibitors of DNA Polymerase Beta; P06746; Pol beta primer extension/strand displacement, fluorescence kinetic; Potency, µM (doses to about 114 µM), for inactives: at the highest dose activity change, negative = inhibition, actives largely listed as inhibitors; 1.3% of 340,000 active; AID 485314, 2010; also: % is scaled to controls: 0 for no effect and ±100 for the full control effect
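Homogeneous kinetic assay of primer extension and strand displacement by 10 nM Pol beta, preincubated 15 min at room temperature with compound before 50 nM substrate (final) was added. Read at 0 and 10 min; four-parameter Hill fit.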
GCN5L2 inh = qHTS Assay for Inhibitors of GCN5L2; Histone acetyltransferase KAT2A (Homo sapiens), Q92830; GCN5L2 HAT assay, ThioGlo1 CoA-SH fluorescence; Potency, µM (top dose mostly 58.9 µM), for inactives: top-dose activity change, negative = inhibition, usual class: inhibitors; 0.21% of 390,000 active; AID 504327, 2011; also: % is scaled to controls: 0 for no effect and ±100 for the full control effect
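ThioGlo1-coupled HAT assay: 20nM GCN5L2, 70uM acetyl-CoA, 75uM H3(1-25) peptide, pH 7.5. Fluorescence read at 340/540nm at start and after 20 min at room temperature.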
Pol kappa inh-1 = qHTS for Inhibitors of Polymerase Kappa; DNA polymerase kappa (Homo sapiens), Q9UBT6; 0.53% of 400,000 active; AID 588579, 2011; Potency, µM (titrated, usually from 107 µM), inactives show at the top dose activity, negative = inhibition, hits mostly inhibitors; purified Pol kappa, fluorescent DNA synthesis assay, 10 min; also: % is scaled to controls: 0 for no effect and ±100 for the full control effect
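First, compounds were pin-transferred onto 10 nM Pol kappa. After 15 min at room temperature, substrate was added to 50 nM final. Fluorescence was then measured kinetically at 0 and 10 min.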
Pol kappa inh-2 = qHTS for Inhibitors of Polymerase Kappa: Confirmatory Assay for Cherry-picked Compounds. 76% of 920 active. shares compounds with Pol eta inh-1. Potency, µM, most hits filed as inhibitors. purified Pol-kappa, fluorescent strand-displacement substrate
Pol eta inh-2 = qHTS for Inhibitors of Polymerase Eta: Confirmatory Assay for Cherry-picked Compounds; shares compounds with Pol eta inh-1; Pol eta primer extension, TAMRA/BHQ fluorescence, 10 min; Potency, µM, usual class: inhibitors; 64% of 2,600 active; AID 720502, 2013
Numbers without * were called inactive; ? = inconclusive; nt = no result shown; [ ] = remark or other dose. A selection: hits, their analogues and other compounds. The true share with any hit is near 2.4%. Calls follow the shape of the dose curve; as a rule, active = well fitted inhibition curve with a large enough effect; inconclusive = small, poorly fitted or top-dose-only effect, or another doubt; inactive = no such curve, though single readings can be large or run the other way. Potency is read from the fitted curve at half-maximal effect.

SMILES	POLI inh	GLS inh	Pol eta inh-1	POLB inh	GCN5L2 inh	Pol kappa inh-1	Pol eta inh-2	others
CC(=O)Nc1ccc(S(=O)(=O)O)c(OC(C)=O)c1	?	-8%	-5%	nt	nt	-34%	nt
CC(C)CC(NC(=O)NC(CCC(=O)O)C(=O)O)C(=O)O (stereo not given)	nt	nt	nt	nt	12%	13%[60.1 µM]	nt
COc1cccc(/C=C(\C#N)c2nc3ccc(C)cc3[nH]2)c1	-6%	-2%	89µM*	?	-15%	-6%	nt	Pol kappa inh-2=?
CC(=O)Nc1ccc(S(=O)(=O)N(C)c2ccc(OCCOc3cccc(C)c3)cc2)cc1	32µM*	92%	20µM*	nt	-11%	?	?	Pol kappa inh-2=38*
Cc1c(CCOC(=O)c2ccc(N3CCOCC3)c([N+](=O)[O-])c2)sc[n+]1CC#N	?	?	50µM*	?	-4%	-17%	?	Pol kappa inh-2=75*
COc1ccc(C2=Nn3c(nnc3-c3ccccc3C(F)(F)F)SC2)cc1OC1CCOC1 (stereo not given)	-7%	7%	-7%	nt	-7%	?	nt	Pol kappa inh-2=4.7*
Cc1ccccc1NS(=O)(=O)c1ccc2[nH]cc(C(=O)N3CCCCC3)c(=O)c2c1	?	-6%	45µM*	?	-15%	-11%[60.1 µM]	76*
COc1ccc(C(=O)Nc2ccc(-c3nnc4n3CCCCC4)cc2)cc1OC	?	-12%	3%	32µM*	-5%	?	nt	Pol kappa inh-2=17*
CC(C)c1ccc(NS(=O)(=O)c2ccc3[nH]cc(C(=O)NC4CCCCC4)c(=O)c3c2)cc1	?	-2%	35µM*	25µM*	-21%	?	76*	Pol kappa inh-2=19*
Cc1[nH][nH]c(=O)c1C(c1ccc(-c2ccc(Cl)cc2Cl)o1)c1c(C)[nH][nH]c1=O	nt	nt	nt	?	-1%	nt	nt
Cc1ccccc1C(=O)Nc1nnc(S(=O)(=O)N(C)Cc2ccco2)s1	-26%	13%	?	-23%	-2%	?	nt
CCN(CC)C(=O)C1=C(C)NC(=O)NC1c1ccccc1F (stereo not given)	nt	nt	nt	-16%	-19%	nt	nt
CC1=C(C(=O)NCc2ccccc2Cl)C2(CCCCCC2)OC1=O	8%	-6%	-19%	6%	-8%	-3%	nt
COc1cc(Cl)cc(C2NC(=O)NC(C)=C2C(C)=O)c1OCC(=O)O (stereo not given)	?	-29%	25µM*	16µM*	-5%[0.501 µM]	?	?
CC(C)(C)OC(=O)CN1C(=O)NC(Cc2c[nH]c3ccccc23)C1=O (stereo not given)	3%	-2%	-5%	?	-3%	6%	nt
O=C1CC(c2ccc(O)c(O)c2)Oc2cc(O)cc(O)c21 (stereo not given)	50µM*	?	22µM*	?	-1%	16µM*	76*
CN(C)c1ncc2nc(-c3cccs3)c(=O)n(-c3ccccc3)c2n1	nt	nt	nt	nt	-20%	?	nt
Nc1cc(C(=O)OCC(=O)NCc2ccco2)ccc1Cl	?	-2%	18µM*	?	-11%	-27%	?
Cc1ccc(C(=O)Nc2c(C(=O)NCc3ccc(Cl)cc3)sc3nc(C)cc(C)c23)cc1	12%	-2%	nt	1%	-4%	-1%	nt
COc1ccc2c(c1)CCC2=O	-3%	nt	nt	nt	nt	-8%	nt
CSc1nnc(-c2ccco2)c(-c2ccco2)n1	?	?	11µM*	8.9µM*	?	?	?
Cc1ccc(-c2csc3ncn(CC#N)c(=O)c23)cc1	17%	-8%	?	?	-15%	-10%[60.1 µM]	nt
COc1cc(/C=C2\C(=N)N3N=C(S(C)(=O)=O)SC3=NC2=O)cc(OC)c1OCCOc1ccccc1C	?	1%	25µM*	?	-25%	-9%	?	Pol kappa inh-2=?
CC(=O)NC1=C(NC2CCS(=O)(=O)C2)C(=O)c2ccccc2C1=O (stereo not given)	21%	15%	-6%	0%	-17%	4%	nt
O=S(=O)(Nc1nc2n(n1)C(c1ccccc1)C=C(c1ccc(Cl)cc1)N2)c1ccccc1 (stereo not given)	-19%	-16%	89µM*	22%	-23%	0%	?	Pol kappa inh-2=67*
SMILES	POLI inh	GLS inh	Pol eta inh-1	POLB inh	GCN5L2 inh	Pol kappa inh-1	Pol eta inh-2	others
COc1ccc(C)cc1NC(=O)Cn1c(=O)cc(C)c2c(C)nn(C)c21	18%	-25%	nt	-1%	22%	-12%	nt
CCC1CN(C(=O)Nc2cccc3c2CCCC3)c2cc(Cl)ccc2O1 (stereo not given)	6%	9%	7%	25%	-6%	-1%	nt
CN(C)c1ccc(-c2cc(O)c3ncccc3c2)cc1	-18%	24%	-10%	nt	0%	-7%	nt
O=C(N/N=C\c1ccc([N+](=O)[O-])o1)C1COc2ccccc2O1 (stereo not given)	?	-5%	-16%	13%	-3%	-21%	nt
N#CCCn1c(=O)c(-c2cccs2)nc2cnc(Nc3ccccc3)nc21	nt	nt	nt	nt	-2%	-2%[60.1 µM]	nt
Cc1cccc(-n2nc(C)c(C(=O)Nc3cc(C)ccc3C)c2-n2cccc2)c1	7%	-4%	-18%	0%	2%	-22%	nt
Cc1ccc(S(=O)(=O)n2nc(-c3ccc(Cl)cc3)nc2NCc2ccc(F)cc2)cc1	?	-5%	-17%	12%	-6%	7%	nt
O=C1NC(=S)N/C1=C/c1cc2c(cc1[N+](=O)[O-])OCO2	-10%	-3%	?	-1%	-8%	?	85*
CN(Cc1ccco1)S(=O)(=O)c1nnc(NC(=O)c2ccccc2Cl)s1	?	15%	50µM*	?	-9%	?	?
CCOc1ccc(C2N3CC4(C(C)C)CN2CC(C(C)C)(C3)C4=O)cc1OC (stereo not given)	31%	-3%	-13%	0%	3%	-6%	nt

Assay outcomes (PubChem)
